Results as given in ChEMBL document CHEMBL1961873, “Compounds: GSK PKIS; Assays: Nanosyn kinase panel” (2012).

Columns and labels:
[1] = target: Sphingosine kinase 1 (Homo sapiens) (UniProt Q9NYA1); details: at 1 µM;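 also: mean SPHK1 inhibition value reported from the GSK PKIS kinase panel screen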
[2] = target: T1, Sphingosine kinase 2 (Homo sapiens) (UniProt Q9NRA0); details: at 0.1 µM
T1 sequence (whole entry): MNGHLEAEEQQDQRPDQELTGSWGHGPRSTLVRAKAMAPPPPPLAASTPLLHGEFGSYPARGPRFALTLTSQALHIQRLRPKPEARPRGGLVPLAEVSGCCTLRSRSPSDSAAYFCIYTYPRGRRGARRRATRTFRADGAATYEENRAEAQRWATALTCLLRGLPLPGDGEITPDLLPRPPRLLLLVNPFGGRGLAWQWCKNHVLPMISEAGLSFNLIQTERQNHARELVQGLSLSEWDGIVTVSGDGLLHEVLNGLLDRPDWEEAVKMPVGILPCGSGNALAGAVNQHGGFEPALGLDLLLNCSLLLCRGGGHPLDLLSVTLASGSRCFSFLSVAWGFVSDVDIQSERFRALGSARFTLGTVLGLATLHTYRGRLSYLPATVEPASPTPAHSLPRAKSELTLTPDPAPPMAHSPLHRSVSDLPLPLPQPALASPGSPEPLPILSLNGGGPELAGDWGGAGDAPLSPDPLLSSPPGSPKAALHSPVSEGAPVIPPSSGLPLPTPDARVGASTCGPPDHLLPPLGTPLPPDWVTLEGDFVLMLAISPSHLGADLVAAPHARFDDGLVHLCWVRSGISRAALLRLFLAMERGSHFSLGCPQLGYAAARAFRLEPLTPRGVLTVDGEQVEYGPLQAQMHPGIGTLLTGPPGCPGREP

[3] = target: T1, Sphingosine kinase 2 (Homo sapiens); details: at 1 µM
[4] = target: Casein kinase II subunit alpha (Homo sapiens) (UniProt P68400); details: at 0.1 µM
Casein kinase II subunit alpha (Homo sapiens), sequence (P68400 whole entry, looked up): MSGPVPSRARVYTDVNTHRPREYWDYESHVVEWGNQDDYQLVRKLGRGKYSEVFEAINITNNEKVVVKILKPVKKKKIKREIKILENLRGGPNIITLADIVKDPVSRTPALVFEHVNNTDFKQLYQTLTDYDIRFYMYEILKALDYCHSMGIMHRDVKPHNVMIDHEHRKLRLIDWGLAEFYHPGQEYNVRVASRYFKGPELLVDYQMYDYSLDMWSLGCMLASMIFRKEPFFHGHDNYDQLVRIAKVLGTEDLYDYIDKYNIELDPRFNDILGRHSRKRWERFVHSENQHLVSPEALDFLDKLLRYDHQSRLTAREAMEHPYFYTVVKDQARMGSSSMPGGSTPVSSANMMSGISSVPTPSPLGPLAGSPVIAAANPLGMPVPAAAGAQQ

[5] = target: Casein kinase II subunit alpha (Homo sapiens) (UniProt P68400); details: at 1 µM
[6] = target: T2, Inhibitor of nuclear factor kappa-B kinase subunit alpha (Homo sapiens) (UniProt O15111); details: at 0.1 µM
T2 sequence (whole entry): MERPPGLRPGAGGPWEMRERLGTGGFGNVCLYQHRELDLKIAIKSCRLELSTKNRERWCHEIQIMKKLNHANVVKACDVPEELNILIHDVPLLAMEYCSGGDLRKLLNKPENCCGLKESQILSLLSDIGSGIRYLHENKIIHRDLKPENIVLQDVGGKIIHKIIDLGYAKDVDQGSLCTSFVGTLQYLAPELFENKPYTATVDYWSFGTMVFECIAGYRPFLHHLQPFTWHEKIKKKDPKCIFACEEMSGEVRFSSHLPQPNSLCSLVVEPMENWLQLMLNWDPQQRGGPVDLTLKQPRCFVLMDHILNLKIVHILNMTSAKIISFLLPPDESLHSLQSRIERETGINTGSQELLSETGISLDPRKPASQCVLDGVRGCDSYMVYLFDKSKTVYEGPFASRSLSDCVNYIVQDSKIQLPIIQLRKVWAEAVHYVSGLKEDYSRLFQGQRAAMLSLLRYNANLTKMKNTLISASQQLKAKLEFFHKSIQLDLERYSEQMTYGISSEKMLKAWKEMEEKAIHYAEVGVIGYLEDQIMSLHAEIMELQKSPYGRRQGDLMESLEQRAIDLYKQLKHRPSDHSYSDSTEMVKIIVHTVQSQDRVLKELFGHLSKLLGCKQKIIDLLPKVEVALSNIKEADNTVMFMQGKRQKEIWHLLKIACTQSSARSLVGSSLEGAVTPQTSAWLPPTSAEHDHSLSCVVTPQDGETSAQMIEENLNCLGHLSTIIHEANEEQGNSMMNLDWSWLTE

[7] = target: T2, Inhibitor of nuclear factor kappa-B kinase subunit alpha (Homo sapiens); details: at 1 µM
[8] = target: T3, Inhibitor of nuclear factor kappa-B kinase subunit beta (Homo sapiens) (UniProt O14920); details: at 0.1 µM
T3 sequence (whole entry): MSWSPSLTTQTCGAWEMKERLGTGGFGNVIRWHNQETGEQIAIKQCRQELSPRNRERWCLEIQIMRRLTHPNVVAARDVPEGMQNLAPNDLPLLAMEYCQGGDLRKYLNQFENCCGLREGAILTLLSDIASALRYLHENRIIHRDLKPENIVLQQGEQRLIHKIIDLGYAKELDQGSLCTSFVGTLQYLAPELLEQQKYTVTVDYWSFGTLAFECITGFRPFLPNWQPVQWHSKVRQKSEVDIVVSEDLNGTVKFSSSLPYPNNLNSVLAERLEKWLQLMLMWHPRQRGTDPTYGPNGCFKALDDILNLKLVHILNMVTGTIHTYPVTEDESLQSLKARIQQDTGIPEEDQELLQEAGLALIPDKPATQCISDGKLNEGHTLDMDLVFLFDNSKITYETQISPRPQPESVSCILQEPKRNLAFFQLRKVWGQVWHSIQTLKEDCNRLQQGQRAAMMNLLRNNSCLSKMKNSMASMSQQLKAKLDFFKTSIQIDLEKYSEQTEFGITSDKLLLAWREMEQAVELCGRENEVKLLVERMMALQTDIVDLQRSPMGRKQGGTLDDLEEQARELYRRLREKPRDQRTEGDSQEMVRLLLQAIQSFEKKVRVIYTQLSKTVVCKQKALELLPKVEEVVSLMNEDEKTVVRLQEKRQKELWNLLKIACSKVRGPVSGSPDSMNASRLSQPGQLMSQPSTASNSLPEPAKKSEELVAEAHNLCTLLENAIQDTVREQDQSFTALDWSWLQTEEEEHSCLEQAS

[9] = target: T3, Inhibitor of nuclear factor kappa-B kinase subunit beta (Homo sapiens); details: at 1 µM
[10] = target: T4, Inhibitor of nuclear factor kappa-B kinase subunit epsilon (Homo sapiens) (UniProt Q14164); details: at 0.1 µM;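 also: mean inhibition of IKKε reported, from the GSK PKIS dataset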
T4 sequence (whole entry): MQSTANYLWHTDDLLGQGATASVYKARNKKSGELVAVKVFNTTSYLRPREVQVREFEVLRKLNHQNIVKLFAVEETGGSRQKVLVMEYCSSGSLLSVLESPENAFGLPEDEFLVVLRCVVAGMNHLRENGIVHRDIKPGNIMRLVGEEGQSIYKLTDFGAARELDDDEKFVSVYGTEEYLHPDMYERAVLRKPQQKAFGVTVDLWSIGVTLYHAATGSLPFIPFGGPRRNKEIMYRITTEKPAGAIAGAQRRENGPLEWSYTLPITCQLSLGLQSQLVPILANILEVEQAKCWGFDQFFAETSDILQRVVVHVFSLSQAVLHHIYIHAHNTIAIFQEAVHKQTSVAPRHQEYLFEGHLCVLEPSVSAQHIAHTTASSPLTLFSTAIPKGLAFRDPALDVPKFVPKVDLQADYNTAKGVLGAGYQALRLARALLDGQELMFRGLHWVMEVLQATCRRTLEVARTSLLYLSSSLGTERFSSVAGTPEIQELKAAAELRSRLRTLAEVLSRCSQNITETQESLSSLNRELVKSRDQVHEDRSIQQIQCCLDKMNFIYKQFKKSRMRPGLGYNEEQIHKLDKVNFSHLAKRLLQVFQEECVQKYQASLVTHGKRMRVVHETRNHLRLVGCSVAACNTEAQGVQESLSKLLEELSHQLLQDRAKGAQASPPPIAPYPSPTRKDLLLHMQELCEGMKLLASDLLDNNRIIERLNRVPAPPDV

Sphingosine kinase 1 (Homo sapiens), sequence (Q9NYA1 whole entry): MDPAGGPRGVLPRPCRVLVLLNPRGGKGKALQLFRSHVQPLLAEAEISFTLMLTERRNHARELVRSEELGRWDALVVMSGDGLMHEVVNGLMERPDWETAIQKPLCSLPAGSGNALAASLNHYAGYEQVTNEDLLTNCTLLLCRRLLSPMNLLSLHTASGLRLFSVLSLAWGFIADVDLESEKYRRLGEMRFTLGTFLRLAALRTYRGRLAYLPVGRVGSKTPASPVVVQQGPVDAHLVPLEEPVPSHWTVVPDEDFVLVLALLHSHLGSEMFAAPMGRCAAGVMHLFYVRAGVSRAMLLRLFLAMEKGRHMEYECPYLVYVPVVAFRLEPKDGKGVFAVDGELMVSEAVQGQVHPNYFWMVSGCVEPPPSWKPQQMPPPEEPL

CC1=C(C(=O)Nc2ccc3[nH]ncc3c2)C(c2ccc(F)cc2)NC(=O)N1 (stereo not given)
inhibition [1]: -2.09%
inhibition [2]: -0.06%
inhibition [3]: -0.16%
inhibition [4]: 1.87%
inhibition [5]: 0.86%
inhibition [6]: 0.45%
inhibition [7]: 7.79%
inhibition [8]: 1.68%
inhibition [9]: 1.73%
inhibition [10]: 1.7%
